Bioassay records as filed in PubChem BioAssay.
KinaseGlo FLuc – Kinase-Glo luciferase inhibition (counter-screen); AID 1379; Kinase-Glo luciferase, ATP luminescence, 8 min; 200,000 tested, 0.28% active; Q27757; Potency, µM (series often up to 38.3 µM), without a hit: at the top dose activity change, negative = inhibition, hits mostly inhibitors; also: % is scaled to controls: 0 for no effect and ±100 for the full control effect; nearly all actives have a fitted effect of over 60% in size
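Inhibition of Kinase-Glo luciferase light generation was assessed at 10 uM ATP in pH 7.2 imidazole buffer, with luminescence measured after eight minutes at ambient temperature.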
ELG1 genotox – induces genotoxicity in HEK293T cells with luciferase-tagged ELG1. HEK293T ELG1-luciferase reporter, luminescence, 16 h. AID 504466. Potency, µM (top dose mostly 46 µM), without a hit: at the highest dose activity change, positive = activation, most hits filed as activators. 330,000 tested, 1.3% active; also: % of control where 0% means no effect; nearly all actives have a fitted effect of over 60% in size
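16 hr compound incubation (37 °C, 5% CO2) of HEK293T cells carrying luciferase-tagged ELG1; luciferase then measured by ONE-Glo luminescence after 30 min at RT.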
SMN2 splice up – SMN2 splice variant enhancement; HEK293 SMN2-luciferase splicing reporter, luminescence, 30-36 h; Potency, µM (top dose mostly 46.1 µM), without a hit: top-dose activity change, positive = activation, hits mostly activators; 210,000 tested, 2.8% active; AID 1458; also: % of control where 0% means no effect; nearly all actives have a fitted effect of over 55% in size
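HEK293 cells carry an SMN2 minigene-luciferase reporter in which exon 7 inclusion puts luciferase in frame. Cells were seeded at 2000 cells/well, attached for 10-12 hours, then exposed to compounds for 30-36 hours at 37C before ONE-Glo luminescence.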
NPC1 prom act – NPC1 promoter activation. Huh7 NPC1 promoter luciferase reporter, 24 h. Potency, µM (highest dose often 9.22 µM), inactives show at the top dose activation, hits mostly activators. 320,000 tested, 2.4% active. AID 485313; also: % of control where 0% means no effect; nearly all actives have a fitted effect of over 60% in size
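Luminescence from an NPC1 promoter-driven luciferase reporter in stably transfected Huh7 cells was measured after 24 h compound treatment at 37 °C, followed by 10 min ambient incubation with luciferase detection reagent.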
Rab9 prom act – activates the Rab9 promoter. Huh7 Rab9 promoter-luciferase reporter, luminescence, 24 h. Potency, µM (series often up to 9.22 µM), inactives show at the highest dose activation, negative = inhibition, most hits filed as activators. 320,000 tested, 2.8% active. AID 485297; also: % of control where 0% means no effect; nearly all actives have a fitted effect of over 60% in size
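Luminescence read-out: Huh7 cells stably expressing Rab9-luciferase, treated 24 h with compound at 37 °C, then lysed with luciferase reagent for 10 min at ambient before reading.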
FLuc modulator – counter-screen for miR-21 project: firefly luciferase inhibitors or activators | 360,000 tested, 6.9% active | purified FLuc, Km substrates, luminescence inhibition | Potency, µM (doses to about 57.5 µM), inactives show at the highest dose activity change, negative = inhibition, actives largely listed as inhibitors;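 also: plate controls were vehicle for no effect and reference inhibitor for full effect; nearly all actives have a fitted effect of over 55% in size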
Target sequence (P08659 whole entry, looked up): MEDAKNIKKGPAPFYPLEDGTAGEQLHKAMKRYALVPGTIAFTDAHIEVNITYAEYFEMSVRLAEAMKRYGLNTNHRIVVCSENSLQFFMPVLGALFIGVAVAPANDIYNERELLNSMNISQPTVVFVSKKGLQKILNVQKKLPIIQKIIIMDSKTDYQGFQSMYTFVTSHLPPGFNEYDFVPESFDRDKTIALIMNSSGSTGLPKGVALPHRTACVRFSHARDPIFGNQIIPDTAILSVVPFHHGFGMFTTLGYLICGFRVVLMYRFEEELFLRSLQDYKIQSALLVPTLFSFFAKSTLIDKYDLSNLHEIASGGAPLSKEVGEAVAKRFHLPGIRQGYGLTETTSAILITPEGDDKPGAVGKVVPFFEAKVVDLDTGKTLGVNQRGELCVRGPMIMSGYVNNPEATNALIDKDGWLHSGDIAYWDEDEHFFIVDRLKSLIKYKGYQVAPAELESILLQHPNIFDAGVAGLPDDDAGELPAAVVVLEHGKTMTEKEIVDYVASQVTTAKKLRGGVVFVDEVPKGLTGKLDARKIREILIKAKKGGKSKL
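Purified P. pyralis luciferase, 10 nM final, with Km-level 10 uM D-luciferin and 10 uM ATP in 50 mM Tris acetate pH 7.5, 10 mM Mg acetate, 0.01% Tween-20, 0.05% BSA; 6-point qHTS titration about 60 µM downward; luminescence read.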
* = called active by the depositor; ? = inconclusive; · = no result given; ! = not confirmed by another sample; [ ] = another dose, or the depositor's remark. Hits are enriched below; roughly 7.3% of the tested compounds scored in any of these assays. Calls follow the shape of the dose curve; as a rule, active = well fitted curve in the direction sought with a large enough effect; inconclusive = small, poorly fitted or top-dose-only effect, or another doubt; inactive = no such curve, though single readings can be large; an effect the other way counts as inactive or inconclusive. Potency is read from the fitted curve at half-maximal effect.

SMILES	KinaseGlo FLuc	ELG1 genotox	SMN2 splice up	NPC1 prom act	Rab9 prom act	FLuc modulator
CC(C)C[C@@H](CC(=O)N[C@@H](CCC(=O)O)CC(=O)O)NC(=O)[C@@H]1CCCC[C@H]1NC(=O)C[C@H](CCCN)NC(=O)C[C@H](CO)NC(=O)[C@@H]1CNCC[C@H]1N	2%	·	1%	·	·	·
CCOC(=O)c1cnc(SCc2ccc(C)cc2)nc1N	1%	23µM*	11µM*	?	23%	17µM*
COc1ccc2c(c1)c(=O)c(C(=O)c1ccccc1)cn2CC(=O)Nc1ccc2c(c1)OCO2	·	·	-1%	·	·	-7%
O=C1c2ccccc2C(=O)C1c1ccnc2ccccc12	-24%	?	0.4µM*	3.5µM*	0.63µM*	0.15µM*
CSc1ccccc1OCc1cc(C(=O)NCCCc2ccccc2)no1	·	-5%	·	-1%	0%	6%
CCc1ccc(Oc2c(C(F)(F)F)oc3c(CN4CCC(C)CC4)c(O)ccc3c2=O)cc1	·	·	-8%	·	·	2%
COc1ccc(-n2c(C)cc(/C=C3\C(=N)N4N=C(CC(=O)N5CCOCC5)SC4=NC3=O)c2C)cc1	·	6%	·	-2%	0%	?
Cc1ccc(Sc2cc(C)nc(-c3ccccn3)n2)cc1	·	6%	·	21%	5%	17µM*
CCOC(=O)c1c(C)[nH]c(CCC(=O)NCc2ccccc2C)c1C	·	·	·	·	·	-1%
CCOc1ccc(CNC(=O)C2CCCN(c3nc4c(C)cc(C)cc4s3)C2)cc1 (stereo not given)	·	·	8%	·	·	-1%
Cc1ccc(/C(O)=C2/C(=O)C(=O)N(Cc3ccco3)C2c2cccs2)cc1 (stereo not given)	-4%	1%	11%	-4%	-3%	24µM*
O=C(c1ccncc1)N1N=C(c2ccc(Cl)cc2)CC1c1ccccc1O (stereo not given)	·	?	·	1%	24%	17µM*
Cc1ccc(C(=O)N/C(=C\c2ccc(-c3cc(Cl)ccc3Cl)o2)C(=O)NCc2cccnc2)cc1	-1%	5%	8%	?	?	19µM*
COc1ccc(CNC(=O)c2ccncc2)cc1	·	-4%	·	0%	7%	0%
CC1=NN(C(N)=S)C(=O)C1N=Nc1ccccc1Cl (stereo not given)	·	9%	·	17%	15%	?
CC(Oc1ccccc1)C(=O)OCC(=O)Nc1sccc1C(N)=O (stereo not given)	·	0%	·	-4%	2%	-1%
Cc1ccc(C(=O)Nc2cccc3cccnc23)cc1Cl	·	·	-13%	·	·	11µM*
CN(C)CCCn1cnc2cc(Cl)c(Cl)cc21	-1%[7.66 µM]	·	-5%[9.22 µM]	·	·	·
O=C(NCCSCc1ccco1)Nc1cc(Cl)cc(Cl)c1	·	-5%	·	-4%	-6%	27µM*
CN(C)c1ccc(/C=C(\C#N)c2ccccn2)cc1	7.9µM*	?	·	0.45µM*	0.4µM*	0.24µM*
CCOc1ccccc1NC(=O)Cn1c(=O)n(CCCC(=O)NCCc2ccc(C)cc2)c(=O)c2ccccc21	·	·	9%	·	·	-2%
CCN(CC)c1ccc(Nc2cc3n(c(=O)n2)CCc2cc(OC)c(OC)cc2-3)cc1	·	0%	·	1%	17%	24µM*
CCOC(=O)C1CCCN(C2CC(=O)N(c3ccc(N4C(=O)CC(N5CCCC(C(=O)OCC)C5)C4=O)cc3)C2=O)C1 (stereo not given)	-1%	-4%	11%	-3%	1%	4%
CC(C)CN=CC1=C(O)c2ccccc2C1=O	·	?	·	1.8µM*	1µM*	12µM*
O=C(O)COn1c(-c2ccc(Cl)cc2)nc2ccc(Cl)cc21	5%	?	16%	2%	7%	9.5µM*
SMILES	KinaseGlo FLuc	ELG1 genotox	SMN2 splice up	NPC1 prom act	Rab9 prom act	FLuc modulator
CSc1ccc(-c2ccco2)nn1	-24%	?	·	?	3.2µM*	?
O=C(Nc1ccc(O)cc1)c1cc2ccccc2c(=O)s1	-2%	3%	·	4µM*	?	?
COc1ccc(/C=C\c2onc(C)c2S(=O)(=O)N2CCC(C(=O)Nc3ccccc3OC)CC2)cc1	·	·	-37%	·	·	-8%
CCNC(=S)NNC(=O)c1cc(-c2cc(C)ccc2C)nc2ccccc12	6%	-4%	-18%	-5%	-1%	19µM*
CN=c1scc(-c2cccs2)n1/N=C/c1ccccc1O	?	-11%	-80%	-37%	-51%	0.17µM*
COc1ccc(OCC(O)Cn2c(NCCO)nc3c2c(=O)n(C)c(=O)n3C)cc1 (stereo not given)	·	·	-52%	·	·	3%
Cc1ccc(Nc2nc3nonc3[nH]c2=O)cc1Cl	-1%	-16%	-74%	9%	2%	21µM*
COc1ccc(/C(N)=N/OC(=O)CCc2ccccc2)cc1OC	0%	5%	3%	1%	-1%	-14%
O=C(N/N=C/c1cccnc1)c1cc(-c2cccs2)nc2ccccc12	-1%	-6%	0%	-6%	-5%	24µM*
CC(C)c1cnc2c(c1SCc1cccc(C(F)(F)F)c1)c(=O)n(C)c(=O)n2C	·	·	·	·	·	-7%
Cc1nc2ccc(Cl)cc2nc1C	·	3%	·	2%	-10%	-12%
Cc1ccc(-c2csc(NC(=O)C3CSC4(C)CCC(=O)N34)n2)cc1 (stereo not given)	·	14%	·	-2%	10%	-3%
COc1cccc(CC(=O)Nc2ccc3c(c2)OC2(CCCC2)O3)c1	·	3%	·	17%	22%	13µM*
CC(Oc1ccc(Cl)cc1Cl)c1nc(-c2ccc(NC(=O)c3ccco3)cc2)no1 (stereo not given)	-14%	?	-39%	29%	?	15µM*
COc1cccc(NC(=O)c2cc3c(-c4ccc(Cl)cc4)nn(C)c3s2)c1	·	·	·	·	·	0%
O=C(CSc1nnc(Nc2ccccc2)s1)Nc1cccc(S(=O)(=O)N2CCCCC2)c1	-3%	-1%	-22%	3%	-5%	12µM*
Cc1oc(S(=O)(=O)N2CCCC2)cc1C(=O)Nc1ccccc1	·	-6%	·	-2%	-10%	0%
NC(=O)c1ccccc1NC(=O)COc1ccc(Cl)cc1	·	?	·	3.2µM*	?	17µM*
c1ccc2c(Oc3ccc4c(c3)OCO4)nncc2c1	-13%	?	10µM*	1.3µM*	0.63µM*	6µM*
Cc1c(C(=O)O)c(O)cc2c1C(=O)c1c(O)c([C@H]3O[C@H](CO)[C@@H](O)[C@H](O)[C@H]3O)c(O)c(O)c1C2=O	13µM*!	·	-59%	·	·	·
COc1ccccc1CCC(=O)Oc1ccc(C#N)cc1OC	·	12%	·	-3%	-3%	21µM*
Cc1ccccc1NC(=O)N1c2ccccc2CC1C (stereo not given)	3%	2%	20%	1%	-9%	?
COc1ccc(-c2ccc3ccccc3n2)cc1OC	-3%	4.1µM*	14µM*	2.2µM*	2µM*	11µM*
CCOc1ccc(NC(=O)Cn2c(=O)n(CC(=O)NCCc3ccccc3)c(=O)c3sccc32)cc1	·	·	-5%	·	·	-3%
CC(C)CCN(Cc1ccco1)C(=O)Cn1ncc2c([nH]c3ccccc32)c1=O	·	·	·	·	·	-18%
Cc1cccc(-n2c(C)cc(/C=N/NC(=O)c3ccc(CN4CCOCC4)cc3)c2C)c1	-1%	?	-30%	-1%	-8%	?
Nc1c(-c2ccccc2)n[nH]c1-c1ccccc1	-9%	?	13µM*	2.8µM*	?	-4%[2.3 µM]
Cn1cc(/C=N/NC(=O)c2cccc([N+](=O)[O-])c2)c2ccccc21	1%	?	2%	7%	-10%	-2%
Cc1ccccc1NC(=S)c1nc2ccccc2[nH]1	-5%	7%	29%	25%	27%	11µM*
Cc1ccccc1NC(=O)c1cnc2ccccn2c1=O	?	?	?	?	0.79µM*	0.76µM*
